# Results published in PubChem BioAssay.
# Molecular target: Neurogenic locus notch homolog protein 3 (Homo sapiens) (UniProt Q9UM47)
# Test: NOTCH3 binders on small-molecule microarray, primary screen, biochemical, 635/667 nm fluorescence (AID 1096)
# Conditions: NOTCH3 binding, 635 nm fluorescence, higher = more signal
# Chain of Neurogenic locus notch homolog protein 3 (Homo sapiens) (Q9UM47 whole entry, looked up): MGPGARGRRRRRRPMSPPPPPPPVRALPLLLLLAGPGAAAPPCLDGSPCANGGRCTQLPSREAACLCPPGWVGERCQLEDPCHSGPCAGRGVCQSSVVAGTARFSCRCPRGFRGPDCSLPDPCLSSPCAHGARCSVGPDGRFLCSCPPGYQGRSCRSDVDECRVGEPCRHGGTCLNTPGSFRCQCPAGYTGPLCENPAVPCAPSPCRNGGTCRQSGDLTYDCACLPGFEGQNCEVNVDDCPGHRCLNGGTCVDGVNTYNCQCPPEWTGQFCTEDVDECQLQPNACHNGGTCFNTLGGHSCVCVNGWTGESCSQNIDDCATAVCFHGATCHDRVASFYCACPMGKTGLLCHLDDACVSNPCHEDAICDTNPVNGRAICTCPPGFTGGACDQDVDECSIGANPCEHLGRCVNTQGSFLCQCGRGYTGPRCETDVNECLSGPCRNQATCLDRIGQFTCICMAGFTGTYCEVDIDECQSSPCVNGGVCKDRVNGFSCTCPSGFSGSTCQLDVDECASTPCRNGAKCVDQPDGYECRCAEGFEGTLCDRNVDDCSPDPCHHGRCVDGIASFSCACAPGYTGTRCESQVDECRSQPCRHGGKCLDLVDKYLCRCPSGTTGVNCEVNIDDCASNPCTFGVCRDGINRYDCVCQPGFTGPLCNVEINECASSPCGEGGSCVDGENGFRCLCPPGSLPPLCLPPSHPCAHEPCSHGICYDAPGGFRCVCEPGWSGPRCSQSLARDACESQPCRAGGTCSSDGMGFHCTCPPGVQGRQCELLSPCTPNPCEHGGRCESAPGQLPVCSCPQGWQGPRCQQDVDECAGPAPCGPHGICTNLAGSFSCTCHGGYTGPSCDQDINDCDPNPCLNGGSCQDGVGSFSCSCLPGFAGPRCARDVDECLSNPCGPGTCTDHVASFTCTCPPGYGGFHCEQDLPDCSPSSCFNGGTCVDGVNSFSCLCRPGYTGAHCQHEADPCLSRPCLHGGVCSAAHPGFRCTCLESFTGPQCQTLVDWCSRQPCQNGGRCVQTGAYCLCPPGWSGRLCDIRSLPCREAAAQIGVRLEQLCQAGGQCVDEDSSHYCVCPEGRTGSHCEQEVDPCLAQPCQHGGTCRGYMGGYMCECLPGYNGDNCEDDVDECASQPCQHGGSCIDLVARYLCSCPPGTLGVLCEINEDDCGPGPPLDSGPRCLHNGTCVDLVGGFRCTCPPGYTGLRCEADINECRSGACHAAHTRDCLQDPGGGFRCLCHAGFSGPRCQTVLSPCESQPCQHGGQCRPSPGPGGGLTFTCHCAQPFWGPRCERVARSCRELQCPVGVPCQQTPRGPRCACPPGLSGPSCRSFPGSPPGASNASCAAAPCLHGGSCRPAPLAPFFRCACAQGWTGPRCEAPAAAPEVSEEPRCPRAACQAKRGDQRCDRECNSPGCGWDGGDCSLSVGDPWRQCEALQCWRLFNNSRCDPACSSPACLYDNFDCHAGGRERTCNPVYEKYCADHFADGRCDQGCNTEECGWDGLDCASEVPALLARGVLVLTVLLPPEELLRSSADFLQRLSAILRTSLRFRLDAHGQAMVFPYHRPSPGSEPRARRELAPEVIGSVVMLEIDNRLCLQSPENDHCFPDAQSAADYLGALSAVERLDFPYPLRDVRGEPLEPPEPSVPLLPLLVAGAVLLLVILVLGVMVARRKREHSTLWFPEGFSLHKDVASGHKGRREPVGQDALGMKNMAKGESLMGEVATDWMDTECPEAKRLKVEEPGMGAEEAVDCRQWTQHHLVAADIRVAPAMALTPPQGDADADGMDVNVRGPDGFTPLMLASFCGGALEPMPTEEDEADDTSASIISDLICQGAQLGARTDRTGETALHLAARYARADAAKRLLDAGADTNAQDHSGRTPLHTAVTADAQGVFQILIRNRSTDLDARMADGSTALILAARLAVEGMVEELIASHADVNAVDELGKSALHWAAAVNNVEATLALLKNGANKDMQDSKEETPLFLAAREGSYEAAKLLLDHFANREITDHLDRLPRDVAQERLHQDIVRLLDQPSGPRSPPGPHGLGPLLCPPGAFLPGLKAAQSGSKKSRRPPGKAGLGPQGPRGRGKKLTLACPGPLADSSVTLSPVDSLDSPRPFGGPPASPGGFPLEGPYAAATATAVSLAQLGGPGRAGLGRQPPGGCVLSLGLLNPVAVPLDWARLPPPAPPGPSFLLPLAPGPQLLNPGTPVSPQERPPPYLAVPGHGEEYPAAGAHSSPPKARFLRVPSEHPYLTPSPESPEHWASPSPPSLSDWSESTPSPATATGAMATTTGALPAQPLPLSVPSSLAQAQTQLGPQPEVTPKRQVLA
row,SMILES,composite z-score
1,COC(=O)C(CC#Cc1ccc2c(c1)[C@]1(C(=O)N2)[C@H](C(=O)N2CCN(c3ncccn3)CC2)[C@H]2C(=O)O[C@H](c3ccccc3)[C@H](c3ccccc3)N2[C@@H]1c1ccc(OCCO)cc1)C(=O)OC,1.02
2,COCCOC(=O)N1C(=O)[C@@]2(c3cc(C#CC4=CCCCC4)ccc31)[C@H](c1ccccc1OCCO)N1[C@H](c3ccccc3)[C@H](c3ccccc3)OC(=O)[C@H]1[C@@H]2C(=O)N1CCCCCCC1,1.05
3,CCOC(=O)C[C@H]1[C@H](OC(=O)c2ccc(C(=O)c3ccccc3)cc2)[C@@H](NC(=O)Cc2ccc(OC)cc2)c2cc(OCCCO)ccc2N1C(=O)c1ccccc1,-0.0979
4,C=CC[C@@]1(C(=O)N2CCOCC2)N=C(c2ccc(OCCCO)cc2)O[C@@H]1c1ccccc1CN=[N+]=[N-],1.09
5,NC(=O)NCC#Cc1ccc2c(c1)[C@]1(C(=O)N2)[C@H](C(=O)NC[C@H](O)c2ccccc2)[C@H]2C(=O)O[C@H](c3ccccc3)[C@H](c3ccccc3)N2[C@@H]1c1ccc(OCCO)cc1,0.0556
6,C=C(COC)/C(=C/C[C@H](OC(=O)c1ccncc1)c1ccccc1OCCO)c1cnc2ccccc2c1,1.02
7,[N-]=[N+]=Nc1ccccc1C[C@]1(C(N)=O)N=C(c2ccc(OCCCO)cc2)O[C@H]1c1ccccc1N=[N+]=[N-],0.877
8,CN1C(=O)C2C=CC(C(O)c3ccccn3)N(N(c3ccccc3)c3ccccc3)C2C1=O (stereo not given),-0.343
9,NCCCCCCNC(=O)[C@@H]1C[C@@H]2C(=O)N[C@@H](CCCCN)C(=O)N2[C@@H]1c1cccc(OCCO)c1,0.362
10,O=C1N(Cc2ccccc2)c2ccccc2[C@@H]2OC(c3ccc(OCCCO)cc3)=N[C@]12Cc1ccccc1,0.804
11,CCCCCCCCCCC(O)C1C=CC2C(=O)N(C)C(=O)C2N1NC(=O)OC(C)(C)C (stereo not given),0.0249
12,OCCCC1=CC(c2ccc(CN3CCCC3)cc2)N(Cc2sc3ccccc3c2Cl)CC1 (stereo not given),0.686
13,[N-]=[N+]=Nc1ccccc1[C@@H]1OC(c2ccc(OCCCO)cc2)=N[C@]1(Cc1ccccc1)C(=O)NCC(O)CO (stereo not given in full),0.0643
14,C=CCC(OC(C)=O)[C@@H]1[C@@H](N(Cc2cc3ccccc3o2)C(=O)c2ccc(-c3ccccc3)cc2)c2cc(OCCCO)ccc2N1C(=O)c1ccc2ccccc2c1 (stereo not given in full),0.391
15,Cc1cc(C)c(C(O)C2C=CC3C(=O)N(c4ccccc4)C(=O)C3N2Nc2ccc(C(C)C)cc2)c(C)c1 (stereo not given),1.03
16,COc1cc(OC)c(C(O)C2C=CC3C(=O)N(c4ccccc4)C(=O)C3N2Nc2ccccc2)cc1Br (stereo not given),0.862
17,CO[C@H]1O[C@H](CO)[C@@H](OC(=O)Nc2ccccc2-c2ccccc2)[C@H](OC(=O)Nc2ccc3c(c2)OCO3)[C@H]1OC(=O)Nc1ccc2c(c1)OCO2,1.12
18,CC1CC/C=C\[C@H]2OC34C=CCN(c5ccc(Cl)cc5)C(=O)[C@H]3N(CCCCCO)C(=O)[C@]4(C)C2C(=O)O1 (stereo not given in full),-0.394

row,SMILES,composite z-score
1,CC(C)N1C(=O)c2ccccc2[C@@H](C(=O)NC2CC2)[C@@H]1c1ccc(CO)cc1,-0.201
2,COCCCNC(=O)[C@@]1(Cc2ccccc2CN=[N+]=[N-])N=C(c2ccc(OCCCO)cc2)O[C@H]1c1ccccc1,1.12
3,COc1ccc([Si](C)(C)[C@@H]2[C@@H](CCO)O[C@]3(C(=O)N(Cc4ccc(N5CCCCC5=O)cc4)c4ccccc43)[C@H]2C)cc1,1.11
4,C=C(/C(=C/C[C@@H](OC(C)=O)c1cccc(OCCO)c1)c1cc(C(=O)OC)ccc1OC)C(C)C,0.666
5,C=C(COC)C(=O)CC[C@@H](OC(=O)c1cccnc1)c1ccc(OCCO)cc1,0.431
6,CN(C)c1ccc(C(O)C2C=CC3C(=O)N(c4ccccc4)C(=O)C3N2Nc2ccc([N+](=O)[O-])cc2)cc1 (stereo not given),1.13
7,C=C[C@@H](COC(C)=O)N(C(=O)OC(C)(C)C)S(=O)(=O)c1ccc(Br)cc1,0.782
8,CCCC[C@@H](O)C1=C(COc2ccccc2)C[C@H]2C(=O)N(C)C(=O)[C@H]2[C@H]1CO,-0.242
9,COC(=O)c1ccc([C@H](NC(=O)c2ccco2)[C@]2(C)C[C@H]2C2CCCCC2)cc1,-0.436
10,COc1ccc(CN(C2=CC[C@@]3(C(N)=O)C(=O)C(Cl)=C(Cl)C(=O)[C@@]3(C#N)C2)S(=O)(=O)c2ccc(Br)cc2)cc1,-0.366
11,COC(=O)c1cn(C[C@@H](Cc2ccccc2)NC(=O)N[C@H](CO)CCc2oc(C(C)=O)c(C(=O)OC)c2C(=O)OC)nn1,1.06
12,CCOC(=O)C[C@H]1[C@H](OC(=O)c2cc3ccccc3oc2=O)[C@@H](NC(=O)c2ccc(-c3ccccc3)cc2)c2cc(OCCCO)ccc2N1C(=O)c1ccccc1,1.09
13,COC(=O)[C@@]1(Cc2ccc(OC)cc2)[C@H]2c3cc(C(=O)N(C)C)n(C[C@H](O)CO)c3C[C@H]2CN1C(=O)c1ccccc1,1.05
14,CC(C)[Si](C#C[Si](C(C)C)(C(C)C)C(C)C)(O[C@H](C)c1cn([C@H](CO)Cc2ccccc2)nn1)C(C)C,0.407
15,CCOC(=O)C1=CC[C@@H](c2ccccc2C(F)(F)F)N(S(=O)(=O)c2ccc(C)cc2)[C@H]1c1ccc(C#N)cc1,1.03
16,C[N+](C)(C)CCCC[C@@H]1NC(=O)[C@H]2C[C@@H](C(=O)NCCCCCCN)[C@@H](c3ccc(O)cc3)N2C1=O,0.64
17,CC(C)N1CC=CC23O[C@@H]4C=CCOC(=O)[C@@H]4[C@H]2C(=O)N(CCCO)[C@@H]3C1=O (stereo not given in full),-0.145
